High-throughput results (PubChem)
Hits are enriched below; roughly 5.2% of the tested compounds scored in any of these assays.
Coupling enz: qHTS Assay for Inhibitors of Fructose-1,6-bisphosphate Aldolase from Giardia Lamblia: Coupling assay counterscreen; coupling enzyme system counterscreen, AmpLite Red fluorescence; activity change, negative = inhibition, % at 58.2 µM, hits read low; hit rate 0.67% among 290,000; in the data active = activity change below about -30%
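Activity here indicates interference with the coupling reaction, not aldolase inhibition. Compounds at 57.5 uM final met coupling enzymes for 10 min at RT; substrate and AmpLite Red detection followed, with a 525/598 nm fluorescence read after 20 min.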
Tau fluor counter: Counterscreen qHTS for Inhibitors of Tau Fibril Formation, Fluorescence Polarization | AID 1463, 2008 | Potency, µM (highest dose often 57.7 µM), for inactives: top-dose activity change, negative = decrease | hit rate 0.93% among 280,000 | tau K18 P301L Alexa594 fluorescence, heparin fibrillization; note: potency is the fitted concentration of half-maximal effect; nearly all actives have a fitted effect of over 55% in size
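Human tau K18 P301L (15 uM unlabeled, 0.24 uM Alexa 594-labeled) in 100 mM sodium acetate pH 7 with 20 uM heparin, 6 hr at 37 C. ThT 30 uM added, 1 hr ambient; Alexa 594 FP and total fluorescence read at 555/632 nm.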
Tau ThT inhib: qHTS for Inhibitors of Tau Fibril Formation, Thioflavin T Binding. Potency, µM (highest dose often 57.4 µM), for inactives: top-dose activity, negative = inhibition, actives largely listed as inhibitors. Microtubule-associated protein tau (Homo sapiens), P10636. hit rate 2.1% among 270,000. recombinant tau K18 P301L (four-repeat tau fragment), heparin-induced fibrillization, ThT fluorescence. AID 1460, 2008; note: potency is the fitted concentration of half-maximal effect; nearly all actives have a fitted effect of over 55% in size
Target sequence (P10636 561-689 P618L limits assumed): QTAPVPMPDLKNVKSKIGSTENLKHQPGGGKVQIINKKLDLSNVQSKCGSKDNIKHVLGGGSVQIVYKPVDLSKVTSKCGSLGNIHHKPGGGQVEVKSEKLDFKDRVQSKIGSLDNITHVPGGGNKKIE
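Heparin-induced (20 uM) aggregation of recombinant human K18 P301L tau, 15 uM unlabeled with 0.24 uM labeled, pH 7 acetate buffer, 6 hr at 37 C with compound. Fibrils quantified by 30 uM ThT fluorescence after 1 hr ambient incubation.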
Tau fibril FP: qHTS for Inhibitors of Tau Fibril Formation, Fluorescence Polarization; Microtubule-associated protein tau (Homo sapiens), P10636; K18 P301L tau heparin fibrillization, Alexa594 FP, 6 h; Potency, µM (top dose mostly 57.7 µM), without a hit: top-dose activity, negative = inhibition, most hits filed as inhibitors; hit rate 0.39% among 280,000; note: potency is the fitted concentration of half-maximal effect; nearly all actives have a fitted effect of over 55% in size
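Compound effects on tau fibrillization are measured by Alexa 594 fluorescence polarization (ex 555, em 632 nm). K18 P301L tau is used at 15 uM with 0.24 uM labeled tracer, and 20 uM heparin induces aggregation over 6 hr at 37 C.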
Sfp PPTase inh: qHTS Assay for Inhibitors of Bacillus subtilis Sfp phosphopantetheinyl transferase (PPTase); 4'-phosphopantetheinyl transferase ffp (Bacillus subtilis), Q9F4F7; Biochemical Sfp PPTase activity, qHTS; Potency, µM, inactives show largest response in the series, negative = inhibition, usual class: inhibitors; hit rate 3.5% among 310,000;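 note: the enzyme is Sfp with the accession as filed and its product quenches rhodamine fluorescence; potency is the fitted concentration of half-maximal effect; 0% = enzyme reaction without inhibitor and -100% = no enzyme wells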
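Compounds were incubated with enzyme (final 15 nM) for 15 min at room temperature before substrate addition started the reaction. Fluorescence at 525 nm excitation, 598 nm emission was recorded immediately and after 30 minutes.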
The depositor's hits bear a star; ? = inconclusive; . = not tested or not shown; [ ] = dose if it differs, or a comment. Unless noted, calls come from the whole dose curve; as a rule, active = well fitted curve in the direction sought with a large enough effect; inconclusive = small, poorly fitted or top-dose-only effect, or another doubt; inactive = no such curve, though single readings can be large; an effect the other way counts as inactive or inconclusive. Unless noted, % is set by controls: 0 for no effect and ±100 for the full control effect.

SMILES | Coupling enz | Tau fluor counter | Tau ThT inhib | Tau fibril FP | Sfp PPTase inh
CC(=O)OC[C@@H]1O[C@H](CCO/N=C(\C)CCN2CCCc3nc(C)c(C)cc32)C=C[C@@H]1OC(C)=O | 3.7 | -2.6%[11.6 µM] | -9.0%[11.5 µM] | 7.5%[11.6 µM] | -5.6%
Fc1ccc(CNC(=S)Nc2cccc(C(F)(F)F)c2)cc1 | 0.4 | -10.0% | -4.5% | -0.2% | -5.3%
Nc1ccccc1Nc1cc(-c2ccccc2)nn1-c1ccccc1 | 1.4 | 14.1µM*[quencher] | ? | 16.5% | -9.6%
CCCC(=O)OCc1cnc(C)c2oc(=O)c(C(=O)Nc3ccc(F)cc3C)cc12 | . | -9.3% | -9.3% | -1.6% | .
CC(=O)c1cc(CN2CCC(N3CCC(C(=O)N4CCCC4)CC3)CC2)cs1 | 1.6 | -53.6% | ? | 4.9%[2.34 µM] | 22.4µM*
Cc1ccc(CN(C)C(=O)c2cc(COc3cccc(C(F)(F)F)c3)on2)o1 | -0.2 | . | . | . | 20µM*
O=S1(=O)C=C(Sc2nnc(-c3ccccc3)o2)c2ccccc21 | -0.6 | 2.2% | ? | ? | 15.8µM*
Cc1ccc(-c2ccc(C3C4C=CCC(C)C4C(=O)N3Cc3ccccc3)c(F)c2)cc1 (stereo not drawn) | 1.6 | . | . | . | ?
CCCCn1c(SCC(=O)N2CCOCC2)nc2ccccc2c1=O | 0.6 | . | . | . | -8.1%
CC1(C)C=C2C(=NN(c3ccccc3)C(N)=C2C#N)CO1 | -62.1* | . | . | . | 44.7µM*
Cn1c(=O)c2[nH]c(N=NNc3ccccc3F)nc2n(C)c1=O | -4.7 | ? | 14.1µM* | ? | 25.1µM*
O=C(NC(=S)Nc1ccc(N2CCOCC2)cc1)c1cccc(Cl)c1 | 0.4 | ? | 12.6µM* | 9.3% | -2.8%
O=C(Nc1ccc2nc(-c3ccco3)[nH]c2c1)c1ccco1 | 0.1 | -19.8% | ? | -3.0% | 44.7µM*
CCOc1ccc2nc(NC(=O)c3nc(SCc4ccccc4F)ncc3Cl)sc2c1 | . | 16.9% | 13.5% | 7.6% | .
CC(C(=O)N1CCCCC1)N1C(=O)c2ccccc2C1=O (stereo not drawn) | -1.1 | -0.3% | -5.3% | 2.3% | 10.0%
Cc1ccc(N=c2c([N+](=O)[O-])nn(-c3ccc4c(c3)OCCO4)n2O)cc1F | 3.3 | ? | ? | 8.3% | 9.5%
Cc1ccccc1Cc1c(C)nc2c(C(=O)NCc3ccco3)cnn2c1C | 6.9 | -5.9% | ? | 2.5% | 50.1µM*
CCOC(=O)c1c(NC(=O)Cn2c(C)nc3ccccc32)sc2c1CCC2 | 0.1 | -0.5% | -10.1% | -4.1% | -2.2%
COc1ccc(OC)c(/C=N/NC(=O)CC(=O)NCc2ccccc2)c1 | -33.3* | -9.4% | -13.7% | -3.1% | 14.6%
CCOc1ccc(N2C(=O)/C(=C\c3ccc(O)c(OC)c3)S(=O)(=O)C2c2cccc([N+](=O)[O-])c2)cc1 (stereo not drawn) | 2.5 | 31.6µM*[quencher] | ? | 8.1% | 3.7%
O=S(=O)(Nc1nc2ccccc2nc1Nc1ccccc1Br)c1ccccc1 | . | -6.5% | 1.9% | -16.8% | .
CCOc1cccc(=O)c2c(C)n(C)c(C)c12 | -9.4 | -14.5% | 15.8µM* | -13.6% | -12.4%
CCOc1ccc(C2c3c(oc4ccc(C)cc4c3=O)C(=O)N2CCCN(C)C)cc1 (stereo not drawn) | . | 2.2% | 0.1% | 6.3% | .
N#CC1=C(N)C(C#N)(C#N)C(c2ccc[nH]2)C2CCCC=C12 (stereo not drawn) | -16.6 | ? | 14.1µM* | ? | 56.2µM*
CC(C)NC(=O)CSc1nc2ccccc2n1-c1ccccc1 | 2.9 | -12.0% | -11.6% | 1.3% | 18.9%
SMILES | Coupling enz | Tau fluor counter | Tau ThT inhib | Tau fibril FP | Sfp PPTase inh
O=C(COc1ccccc1F)Nc1c(C(=O)Nc2cccc(F)c2)oc2ccccc12 | . | -18.7% | 10.1% | ? | .
COCCn1c(=O)c(-c2ccc(F)cc2)nc2cnc(OCc3ccccc3)nc21 | -2.1 | . | . | . | -9.7%
O=C(CSc1nc2ccccc2s1)Nc1cc(C(=O)O)cc(C(=O)O)c1 | 2.4 | -4.9% | -0.4% | -12.8% | 56.2µM*
CCCn1c(/C=N/Nc2nc3ccccc3[nH]2)nc2ccccc21 | 5.9 | ? | ? | ? | ?
O=C1C(C=Nc2ccccc2)=C(O)c2ccccc21 | 0.2 | -14.4% | ? | 7.2% | 1.5%
CCOC(=O)c1cc(C#N)c(SCC(N)=O)[nH]c1=O | -0.8 | -10.5% | ? | -14.4% | 20µM*
O=C(N/N=C\c1ccc(F)cc1)c1csnn1 | 1.3 | -8.7% | ? | -12.2% | 1.41µM*
Cc1cc(C)c2nc(-c3ccccn3)cc(C(=O)NCc3cc(C)n(C)n3)c2c1 | 1.3 | -5.7% | -13.6% | -1.5% | 1.9%
COc1ccc(CNC(=O)CCc2c(C)c3cc4c(C)c(C)oc4cc3oc2=O)cc1OC | . | -1.1% | -0.4% | -3.5% | .
O=C(NC(=S)Nc1cc([N+](=O)[O-])ccc1Cl)c1ccccc1 | -4.0 | ? | ? | 3.7% | 56.2µM*
O=c1/c(=C/c2ccc(O)c([N+](=O)[O-])c2)sc2nc3ccccc3n12 | 3.4 | -19.8% | 2µM* | 2.0% | 2.6%
CCc1ccc(NC(=O)CN2C(=O)C(c3ccc(F)cc3)=NC2(C)C)cc1 | . | -16.8% | -1.4% | -6.6% | .
Fc1ccccc1Nc1n[nH]c(=S)s1 | 2.1 | -2.2% | -17.2% | -1.7% | 50.1µM*
CCCOc1cc(C)nc(-c2ccccc2O)n1 | 3.9 | ? | 15.8µM* | -1.8% | -3.7%
CC(=O)Nc1ccc(Nc2ccc3c4c(cc(=O)n3C)-c3ccccc3C(=O)c24)cc1 | -3.3 | ? | ? | 3.2% | 8.4%
Cc1cc(C)c(NC(=O)CSc2nc3ccccc3nc2N2CCCCC2)c(C)c1 | . | -6.1% | -14.4% | -5.9% | .
